Outcome data for 101 molecules are collected here from PubChem BioAssay AID588742 (Southern Research Specialized Biocontainment Screening …, 2011).

Each structure is given as a SMILES string. Among all 1,800 compounds or so, about 410 (23%) were called active. The rule behind the calls is not given here. Only a sample is shown. Entries that show only a call come without a potency. Potency and affinity values are given separately.

The nature of this experiment: viability of Vero cells under compound – cytotoxicity control for flavivirus capping enzyme inhibitors (AID 588742). The note with it: cytotoxicity counter-screen; series mostly up to 40 µM. In general terms: The purpose of a counterscreen is to sort out artefacts and off-target activity.
As for `Cn1c(SCC(=O)N2CCCCC2)nc2cccnc21`, the result was inactive.

Consider `O=C1NC2=C(C(=O)CCC2)C(c2ccccc2[N+](=O)[O-])N1` (stereo unspecified), for which the molecule was classed as inactive.

For `Nc1sc2c(c1C(=O)NC1CC1)CCCC2`, the result was inactive. `O=C(CCCN1C(=O)/C(=C/c2ccco2)SC1=S)Nc1cccc(C(=O)O)c1`: the call was inactive. Regarding `COc1ccc(N2CCC(CNC(=S)Nc3c(C)cccc3C)C2)cc1` (stereo unspecified), the call was inactive. On to `CC(Cc1cccc(C(F)(F)F)c1)NCCOC(=O)c1ccccc1` (stereo unspecified), for which the molecule was classed as inactive. The result for `O=C(Cc1cnn(-c2ccccc2)c1)c1ccc(O)c(O)c1O` reads “inactive”; that for `Cc1ccc(S(=O)(=O)ON2C(=O)c3ccccc3C2=O)c(C)c1`, “inactive”; that for `O=c1c(C(c2ccc(O)cc2)c2c(O)nc3n(c2=O)CCCS3)c(O)nc2n1CCCS2`, “inactive”. Regarding `O=[N+]([O-])c1ccc(Cl)c2c1C1C=CCC1C(c1ccccn1)N2` (stereo unspecified), the call was inactive. For `Cc1c(OCC(=O)NCCCN2CCCC2=O)ccc2c3c(c(=O)oc12)CCCC3`, the outcome was inactive. As for `Cc1cc(=O)c2c(o1)C(=O)c1occc1C2=O`, the molecule was called inactive. As for `C/C(=C/CCC(C)[C@H]1CC[C@@]2(C)C3=C(CC[C@]12C)[C@@]1(C)CCC(=O)C(C)(C)[C@@H]1CC3)C(=O)O` (stereo partly specified), the outcome was inactive. For `CCOc1cc(C2CC(=O)N3CN(C4CCCCC4)CSC3=C2C#N)ccc1O` (stereo unspecified), the molecule was classed as inactive. Consider `N#CC1=C(N)N(c2ccc(Br)cc2)C2=C(C(=O)CCC2)C1c1cccnc1` (stereo unspecified), for which the outcome was inactive. Consider `Cc1[nH]n(-c2ccccc2)c(=O)c1N=Nc1ccccc1C(=O)O`, for which the result was inactive. Regarding `COc1cc(/C=C2\S/C(=N/S(=O)(=O)c3ccccc3)NC2=O)c([N+](=O)[O-])cc1OC`, the call was inactive.

As to `COc1cc(/C=C2/C(=O)NN(c3cccc(C)c3)C2=O)cc([N+](=O)[O-])c1O`, the outcome was inactive. For the molecule `COc1cc(/C=C2/C(=O)NN(c3ccc(F)cc3)C2=O)cc([N+](=O)[O-])c1O`, the result was inactive. The result for `O=C(O)CN1C(=O)/C(=C2\SC(=S)N(C(Cc3ccccc3)C(=O)O)C2=O)c2ccccc21` (stereo unspecified) reads “inactive”; that for `O=C(O)c1cnn2c(C(F)(F)F)cc(-c3ccccc3)nc12`, “inactive”. On to `O=C1Nc2ccc(Cl)cc2C12Nc1ccccc1-c1nnc(SCc3ccccc3F)nc1O2` (stereo unspecified), for which the result was inactive. The result for `Cc1cc(O)c(C(C)C)cc1N=Cc1ccccc1[N+](=O)[O-]` reads “inactive”. Take `Cc1csc(N/N=C/c2ccc(O)c([N+](=O)[O-])c2)n1`: the call was inactive. Turning to `Cc1ccc(S(=O)(=O)Nc2nc(-c3ccc(F)cc3)cs2)cc1`, the molecule was called inactive. The value for `Cc1nc(COC(=O)c2cc(O)c3ccccc3c2O)cs1` was “inactive”. With `CC(=O)c1cc(O)c2ccccc2c1O`, the outcome was inactive. As for `NC(=O)COc1ccc(/C=C2\C(=O)ON=C2c2ccccc2)cc1`, the molecule was classed as inactive. As to `CC(=O)N1CCn2c3c(c(=O)c4cc(C)ccc42)CCC31` (stereo unspecified), the outcome was inactive. `O=C(O)c1ccc(Cl)c(S(=O)(=O)Nc2ccc(S(=O)(=O)Nc3cccc(Cl)c3)cc2)c1`: the outcome was inactive.

As to `Cc1ccc(SCc2[nH]nc3c2C(c2ccc(C)o2)C(C#N)=C(N)O3)cc1` (stereo unspecified), the result was inactive.

In the case of `Cc1ccc(C2C(C#N)=C(N)OC3=C2C(=O)CC(C)(C)C3)s1` (stereo unspecified), the molecule was classed as inactive. In the case of `CCS(=O)(=O)c1nc(S(=O)(=O)c2ccc(C)cc2)c(N2CCCC2)s1`, the molecule was classed as inactive. As for `O=C(O)CC/C(=C\c1ccc(N2CCCC2)c([N+](=O)[O-])c1)c1nc2ccccc2s1`, the outcome was inactive. For `C=CCNc1cc(N2CCCC2)ccc1[N+](=O)[O-]`, the result was inactive.

On to `COc1ccc(/C=C2/SC(=S)N(CC(=O)O)C2=O)cc1OCc1ccc(Cl)cc1`, for which the molecule was called inactive. Turning to `COc1ccc(O)c(C(=O)c2cc(SCC(=O)O)c3nc4sc5c(c4c(=O)n3c2)CCCC5)c1`, the call was inactive. For `O=C(O)CSc1cc(C(=O)c2ccccc2O)cn2c(=O)c3c4c(sc3nc12)CCCC4`, the molecule was classed as inactive.

As for `O=C(CNc1ccc2ccccc2c1)N/N=C/c1ccncc1`, the molecule was classed as inactive. As to `CN(C)c1cccc(C(=O)OC(C(=O)Nc2ccc([N+](=O)[O-])cc2Br)c2ccccc2)c1` (stereo unspecified), the call was inactive.

For `CC1=NN(C(=S)Nc2ccccc2)C(c2ccccc2)C1` (stereo unspecified), the result was inactive. The value for `Cc1cccc(C2C3=C(Nc4[nH]n(-c5ccccc5)c(=O)c42)c2ccccc2C3=O)c1` (stereo unspecified) was “inactive”; that for `COc1cc(N2CCCC2)c(OC)cc1C=O` was “inactive”; that for `COc1ccc(S(=O)(=O)CC(=O)c2cc3cccc(C)c3oc2=O)cc1` was “inactive”. For the molecule `N#Cc1c(SC(C(=O)O)c2ccccc2)nc2c(c1-c1cccs1)CCCC2` (stereo unspecified), the call was inactive. Regarding `CC1=NN(c2nc(-c3ccccc3)cs2)C(=O)C1`, the molecule was classed as inactive.

For `COc1cc(/C=C(\C#N)C(=O)Nc2ccccc2C(=O)O)cc(Cl)c1OC`, the molecule was called inactive. For `COc1ccc2nc3ccccc3nc2c1N`, the molecule was classed as inactive. For the molecule `COc1ccc2nc3cccc(OC)c3nc2c1`, the call was inactive.

With `COc1cc(N=c2ssnc2Cl)c(OC)cc1Cl`, the molecule was called inactive. For the molecule `O=C(O)/C(CC(=O)c1ccc(Cl)cc1)=N/Nc1ccc([N+](=O)[O-])cc1[N+](=O)[O-]`, the call was inactive. For `O=C(c1ccc(NC(=O)C(c2ccccc2)c2ccccc2)cc1)c1ccc(C(=O)O)c(C(=O)O)c1`, the outcome was inactive.

Consider `COc1ccccc1/C=C1/C(=O)N(c2ccccc2)N=C1C`, for which the molecule was classed as inactive.

`CC1=NN(c2ccccc2)C(=O)/C1=C/c1cccs1`: the molecule was classed as inactive. The value for `CC(=O)CSc1nsc(SCC(C)=O)c1C#N` was “inactive”; that for `C=CCOc1ccccc1OCC(O)CNC(C)C` (stereo unspecified) was “inactive”. With `O=C(CN1C(=O)/C(=C2/SC(=S)N(CCS(=O)(=O)O)C2=O)c2ccccc21)Nc1cccc(C(F)(F)F)c1`, the result was inactive. For the molecule `Cc1oc2cc([N+](=O)[O-])c(O)c([N+](=O)[O-])c2c1C(=O)c1ccc(Br)cc1`, the molecule was classed as inactive. As to `O=[N+]([O-])c1cc(-c2ccccc2)cc([N+](=O)[O-])c1O`, the molecule was called inactive. For `CC(CNC(=O)CN1C(=O)COc2ccc(S(=O)(=O)N3CCCCC3)cc21)c1ccccc1` (stereo unspecified), the result was inactive. For the molecule `COc1ccc(-c2ccc(CCC(=O)O)o2)cc1`, the call was inactive.

As for `COC(=O)CCC(=O)OC1(C)C(=O)C2=CN(C3CCCC3)C(c3ccc(OC)cc3)=CC2=C(Br)C1=O` (stereo unspecified), the molecule was classed as inactive. On to `Cc1ccc(C(=O)/C=C/C(=O)O)cc1`, for which the result was inactive. For the molecule `O=C(O)/C=C/C(=O)c1ccc(O)cc1`, the result was inactive. Regarding `O=C(O)c1[nH]c2ccccc2c1C(c1cc(Br)ccc1O)c1c(C(=O)O)[nH]c2ccccc12`, the outcome was inactive.

As for `Cc1ccc(NCc2cccnc2)c(Br)c1`, the molecule was called inactive. As to `O=C(CC(Nc1cccc(Cl)c1Cl)C(=O)O)c1ccccc1` (stereo unspecified), the call was inactive. Consider `COc1ccc(C(C2C(=O)CC(C)(C)CC2=O)C2C(=O)CC(C)(C)CC2=O)cc1`, for which the molecule was classed as inactive. On to `CCOC(=O)c1c(C)oc2c1c(CN1CCN(C(=O)OCC)CC1)c(O)c1ccccc12`, for which the molecule was called inactive.

As for `O=C(O)CN1C(=O)C=CC1=O`, the molecule was called inactive. As to `CCOC(=O)c1c(NC(=O)C2C3C=CC(C3)C2C(=O)O)sc2c1CCC(CC)C2` (stereo unspecified), the molecule was called inactive. In the case of `Cc1ccc(/C=C2\SC(=S)N(C(Cc3ccccc3)C(=O)O)C2=O)cc1` (stereo unspecified), the result was inactive. As for `CCOC(=O)C1=C(C)NC2=C(C(=O)C(C(=O)OCC)C(c3ccco3)C2)C1c1ccccn1` (stereo unspecified), the outcome was inactive. With `Cc1ccc(C(=O)N/N=C/c2ccc(-c3ccc(Br)cc3[N+](=O)[O-])o2)o1`, the call was inactive.

`C=CCOc1ccc(/C=C2\SC(=S)N(C(C(=O)O)c3ccccc3)C2=O)cc1` (stereo unspecified): the result was inactive.

Take `C=CCn1c(=S)[nH]c2scc(-c3ccco3)c2c1=O`: the molecule was called inactive. As for `Cc1ccc(Cn2c(=S)[nH]c3ccc(N4CCOCC4)cc3c2=O)o1`, the call was inactive.

With `O=C(O)COc1ccccc1C=NNc1ccc([N+](=O)[O-])cc1S(=O)(=O)Nc1ccc(Cl)cc1`, the call was inactive. As for `Cc1ccc(NC(=S)NNc2ccc([N+](=O)[O-])cc2S(=O)(=O)Nc2ccccc2C(=O)O)cc1C`, the outcome was inactive.

Consider `CC(C)COCC(O)CCC(=O)NNC(=S)Nc1ccccc1` (stereo unspecified), for which the outcome was inactive.

Regarding `Cc1ccc2ccc(C#N)cc2c1O`, the outcome was inactive. In the case of `COc1ccccc1-c1cc(C(=O)Nc2sc3c(c2C#N)CCC(C)C3)c2ccccc2n1` (stereo unspecified), the call was inactive. With `COc1cc(C(c2c(C(=O)O)[nH]c3ccccc23)c2c(C(=O)O)[nH]c3ccccc23)ccc1OCc1ccccc1`, the molecule was called inactive. Take `COc1cc(/C=C2\C(=N)N3N=C(N4CCOCC4)SC3=NC2=O)ccc1OC(=O)c1ccccc1`: the molecule was classed as inactive.

For the molecule `Cc1cccc(N2C(=O)C(Cl)=C(N3CCOCC3)C2=O)c1`, the outcome was inactive. Consider `COc1ccc(C2C=C(c3ccc(Br)cc3)Nc3nc(N4C(=O)CCC4=O)nn32)cc1` (stereo unspecified), for which the molecule was classed as inactive. With `Cc1ccc(S(=O)(=O)Nc2ccc3ccccc3c2[N+](=O)[O-])cc1`, the result was inactive. Take `Cc1ccc(C)c(S(=O)(=O)Nc2ccc(O)c3ccccc23)c1`: the molecule was classed as inactive.

Consider `O=C(O)c1ccc(N/N=C/c2cn(Cc3ccccc3F)c3ccccc23)cc1`, for which the outcome was inactive.

As for `CC(/C=C1\SC(=S)N(NS(=O)(=O)c2ccc(C)cc2)C1=O)=C\c1ccccc1`, the result was inactive. As for `Cc1nc2ccc(NC(=O)c3cc([N+](=O)[O-])cc([N+](=O)[O-])c3Cl)cc2s1`, the molecule was classed as inactive. `Cc1cc([N+](=O)[O-])c(C)cc1-c1ccc(/C=N/NC(=O)c2cccnc2)o1`: the molecule was called inactive. On to `CN(C)c1c([N+](=O)[O-])cc(N2C(=O)C=CC2=O)cc1[N+](=O)[O-]`, for which the molecule was called inactive. `CCOc1ccc(/C=C2\SC(=S)N(NS(=O)(=O)c3ccccc3)C2=O)cc1OC`: the molecule was classed as inactive. On to `O=C(CCN1C(=O)S/C(=C/c2ccccc2)C1=O)Nc1ccc(O)c(C(=O)O)c1`, for which the result was inactive. Take `COc1ccc(OC)c(-n2c(-c3ccc(O)cc3O)n[nH]c2=S)c1`: the result was inactive. The value for `COC(=O)c1sc(-c2ccc(C(C)(C)C)cc2)cc1NC(=O)c1ccccc1C(=O)O` was “inactive”; that for `Cc1sc(NC(=O)C2CCCCC2C(=O)O)c(C(N)=O)c1-c1ccc(C(C)(C)C)cc1` (stereo unspecified) was “inactive”; that for `Cc1sc(NC(=O)C2CCCCC2C(=O)O)c(C(N)=O)c1-c1ccc(C(C)C)cc1` (stereo unspecified) was “inactive”. Consider `O=C(O)CN1C(=O)/C(=C\c2cc(Br)ccc2OCc2ccccc2Cl)SC1=S`, for which the outcome was inactive. For `Oc1cc(CNCc2ccccc2)c(O)cc1CNCc1ccccc1`, the result was inactive.
